Not all results are given here.
aSyn UTR act = Activators working through SNCA 5'UTR binding (MLPCN); alpha-synuclein 5'UTR reporter, activators screen; activity score, % (tested at 7.5 µM), hits read low; 300,000 tested, 7.1% active; AID 1814; in the data active = activity score below about -60%
* hit, by the source's call.

SMILES	aSyn UTR act
CC1CCC/C(=C(\C#N)c2nc(-c3cc4ccccc4oc3=O)cs2)C1 (stereo not given)	-122*
CSc1ccc(C2c3[nH]c4ccccc4c3CCN2C(=O)c2cc(C)n(C)n2)cc1 (stereo not given)	-287*
O=[N+]([O-])c1ccc(-c2cn(-c3ccccc3F)c(=S)[nH]2)cc1	-94*
CCc1ccc(OCC(=O)O/N=C(\N)c2cccnc2)cc1	-83*
CC1CN(C(=O)c2ccc(-c3ccccc3Cl)o2)CC(C)O1 (stereo not given)	-64*
COc1ccc(C2=Nn3c(nnc3-c3ccco3)SC2)cc1OC	79
O=C(O)COc1ccc(/C=C/C(=O)c2ccc(C3CCCCC3)cc2)cc1	-115*
CCSc1nnc(-c2ccccc2N)c(=O)[nH]1	-67*
Cc1ccc(-c2nnc(-c3ccccc3)o2)cc1	-77*
CN(c1cccc(NC(=O)COc2ccc(Cl)cc2Cl)c1)S(C)(=O)=O	-131*
CCCCc1ccc(NC(=S)Nc2ccc(Cl)c(S(=O)(=O)N(C)C)c2)cc1	-68*
COC(=O)c1cn(C(=O)c2ccc(OC)cc2)c2ccccc12	-147*
COC(=O)[C@@H]1Cc2c([nH]c3ccccc23)C(C)(C)N1C(=O)CCl	61
Cc1ccccc1N=CC1=C(O)c2ccccc2C1=O	-138*
COc1ccc2cc3cc(C(=O)NCCN4CCc5ccccc5C4)sc3nc2c1	-209*
O=C(CSc1ncccc1-c1nc2ccccc2[nH]1)Nc1ccc2c(c1)OCCO2	-71*
Cc1nc2cc(NC(=O)N3c4ccccc4CC3C)ccc2o1 (stereo not given)	-104*
Cc1cc(NCc2ccccc2)n2ncc(-c3ccccc3)c2n1	-72*
Cc1cc(C(=O)COC(=O)c2ccc(N)c([N+](=O)[O-])c2)c(C)n1Cc1ccc2c(c1)OCO2	-164*
CC(=O)Nc1ccc(-c2csc(NC(=O)c3ccc(C)o3)n2)cc1	-83*
O=C(NC1CCCCC1)c1cc2cc(Br)ccc2o1	-138*
Cc1nn(C)cc1/C=N/NC(=S)Nc1ccccc1	-137*
CCN(CCn1cccn1)Cc1cn[nH]c1-c1ccc(-c2ccccc2)cc1	-67*
CC(C)n1cc(NC(=O)c2cc(-c3ccccc3)on2)cn1	-218*
COc1ccc(-c2cc(=O)c3ccccc3s2)cc1	-248*
SMILES	aSyn UTR act
Clc1ccccc1/C=N/NC1=Nc2cccc3cccc1c23	-230*
O=C(Nc1ccccc1)c1cc2ccccc2c(=O)s1	-209*
COC(=O)c1cccc(CSc2nc3ccccc3[nH]2)c1	-72*
COc1ccc(-c2cc(C(=O)Nc3cc(C)ccc3O)no2)cc1	-132*
COc1ccc(CNc2ccc([N+](=O)[O-])cn2)cc1	-137*
O=C(COc1ccc2ccccc2c1Br)N1CCCC1	-90*
CC[C@@H](C(=O)[C@@H](C)[C@@H](O)[C@H](C)CCc1ccc(C)c(O)c1C(=O)O)[C@H]1O[C@](CC)([C@H]2CC[C@](O)(CC)[C@H](C)O2)C[C@@H]1C	100
CC(=O)c1ccc(NC(=O)CSc2nc(=O)cc(N)n2-c2ccccc2)cc1	-143*
O=c1c2ccccc2nc(/C=C/c2c[nH]c3ccccc23)n1CCO	-160*
O=C(O)c1ccc(-c2noc(-c3ccccc3Cl)n2)cc1	-97*
CCc1ccc(NC(=O)Nc2ccon2)cc1	-136*
COc1cccc(CNC(=O)CCS(=O)(=O)c2ccc3c(c2)NC(=O)CO3)c1	99
CC1=CC(C)=Nc2ccc(C)cc2N1	-63*
Cc1ccc(-c2nc3ccccc3o2)cc1NC(=S)NC(=O)c1cccs1	-75*
O=C(Nc1ccccc1O)c1ccc(NC(=O)C2CC2)cc1	-805*
O=[N+]([O-])c1ccc(-c2cn3c(n2)SCC3)cc1	-81*
COc1ccccc1C(=O)Nc1ccc(NC(=O)c2ccco2)cn1	-80*
Clc1ccccc1-c1nc(-c2cccnc2)no1	-104*
CC1(C)CC(=O)C(N=Nc2cccc(S(=O)(=O)N3CCOCC3)c2)=C(O)C1	41
O=C(COc1ccccc1Cl)Nc1cccnc1	-128*
O=C(Nc1ccc(NC(=O)C2CC2)nc1)c1ccccc1F	-95*
CN(C)c1ncc(C2=C(Cl)C(=O)C(N3CCCC3)=C(Cl)C2=O)s1	-70*
Cc1cc(/C=N/NC(=O)c2cccc(F)c2)c(C)n1-c1ccccc1	-152*
O=C(COC(=O)c1ccc(O)cc1)Nc1cccc(S(=O)(=O)N2CCCCC2)c1	29
Cc1ccc(C(=O)COc2ccccc2N2C(=O)c3ccccc3C2=O)cc1	-127*
SMILES	aSyn UTR act
O=C1CCCC/C1=C\Nc1ccc(Cl)cn1	-116*
Cc1cccc(Nc2n[nH]c(C)c2[N+](=O)[O-])c1	-140*
CC(=O)N=C(N)Sc1nc2ccccc2[nH]1	-135*
COc1cc(NC(=O)c2ccccc2Cl)ccc1NC(=O)c1ccco1	-195*
C=CCSc1n[nH]c(-c2ccc(OC)cc2)n1	-165*
Cc1ncsc1C(=O)Nc1nc2c(s1)CC(C)CC2 (stereo not given)	-126*
O=C(Cc1ccccc1)Nc1ccc(CN2CCOCC2)cc1	-87*
Cc1ccc(C(=O)Nc2cccc(C(=O)NCc3ccco3)c2)cc1	-72*
CCN(CC)CCn1c(NC(=O)c2ccc(C)cc2)nc2ccccc21	-65*
O=C(CSc1ccc(-c2ccc(-n3cccn3)cc2)nn1)Nc1ccccc1F	-141*
O=C(Nc1ccccc1)c1ccc(-c2ccc(F)cc2)s1	-206*
CC1Oc2cc3oc4c(O)c5c(cc4c(=O)c3c(O)c2C1(C)C)C=CC(C)(C)O5 (stereo not given)	-265*
CCc1c(C)sc(NC(=O)c2ccco2)c1C#N	-104*
ClC1=C(Cl)C(Cl)=C(Cl)C1=C/C=C/c1ccccc1	113
Cc1ccccc1NC(=O)/C=C/c1cccs1	-119*
Cc1ccc(/C=N/Nc2ccc(F)cc2F)s1	-180*
COc1ccccc1Cn1c(/C=C/c2ccccc2)nc2ccccc21	-111*
CC(C)C(=O)Nc1ccc(-c2csc(-c3ccccc3)n2)cc1	-205*
CC(C)OC(=O)CSc1nc2cc3c(cc2cc1C#N)OCO3	-149*
Cc1ccnc(NC(=O)CNC(=O)c2sc3ccccc3c2Cl)c1	-216*
CCC(=O)Nc1cccc(NC(=S)NC(=O)c2ccc(C)cc2)c1	-156*
Cc1ccc(-c2nc(Nc3cccc(C)c3)sc2CC(=O)O)cc1	-143*
COc1cc(/C=N/Nc2ccccn2)ccc1O	-91*
Oc1ccc(-c2csc(Nc3ccccn3)n2)c(O)c1	-134*
O=C(/C=C/Nc1ccc(F)c(Cl)c1)c1ccccc1	-211*
SMILES	aSyn UTR act
Brc1ccc(/C=N/Nc2nc3ccccc3o2)cc1	-191*
O=C(OCn1ncc(Br)c(Br)c1=O)c1c(F)cccc1F	61
Cn1cccc1/C=C1\Cc2ccccc2C1=O	-142*
CC1=NN(c2ccccc2)C(=O)C1N=Nc1ccccc1 (stereo not given)	-222*
Cc1cc(C(=O)N/N=C2\CCCc3ccccc32)c(C)o1	-126*
N#CC1=C(SCC(=O)Nc2ccccc2)NC(=O)CC1c1ccco1 (stereo not given)	-141*
CC(=O)c1sc(NC(=O)c2ccccc2)nc1-c1ccccc1	-139*
CC#CC#Cc1cccc(=O)o1	-116*
CCOC(=O)c1c(C)nc(-c2ccccc2)nc1N	-120*
Cc1ccc(-c2nc(N)n(C(=O)c3cccnc3)n2)cc1	-77*
O=c1cc(N2CCOCC2)cnn1-c1ccccc1	-123*
O=C(Nc1ccc(NC(=O)c2cccnc2Cl)cc1)c1cccc(Cl)c1	-102*
CCc1nnc(NC(=O)CSc2ccc(-c3ccc(-n4cccn4)cc3)nn2)s1	-98*
CC1CCc2c(sc(/N=C/c3cccnc3)c2C(N)=O)C1 (stereo not given)	-103*
CC(C)(C)c1ccc(-c2noc(-c3ccno3)n2)cc1	-120*
COc1ccc(/C=N/NC(=O)c2cccnc2)cc1COc1ccc([N+](=O)[O-])cc1	-75*
CC(C)c1ccc(/C=N/NC(=O)C2CCCC2)cc1	-171*

Assay outcomes from PubChem.
